Results from PubChem BioAssay AID588689 (Southern Research Specialized Biocontainment Screening …, 2011).
About 1,000 (0.29%) of roughly 340,000 compounds were called active. Cut-off read from the data, not from the text of the source: inconclusive = inhibition above about 29% without an active follow-up result; inactive = below that. Not all results are given here. Entries with a potency or affinity are not part of this list.

molecular target: Genome polyprotein (Dengue virus type 2 (strain 16681-PDK53)) (UniProt P29991); assay: flavivirus cap methylation enzyme inhibition – biochemical, confirmation dose response, primary screen (AID 588689); settings: Dengue-2 NS5 methyltransferase capping enzyme assay, at 25 µM, hits give high values

inhibition, inactive:
COc1cccc(CNC(=O)c2cccc(NC(=O)C3=C(C)OCCS3)c2)c1 -1.39%
O=C(Nc1cccc([N+](=O)[O-])c1)N1CCCCCC1 -0.65%
CC(C)OCCCNC(=O)c1ccc(NS(C)(=O)=O)cc1 0%
Cc1cc(C)c(C(=O)c2ccccc2)c(C)c1 -9.32%
O=S(=O)(c1ccccc1)N1CCC2(CC1)CO2 -6.64%
O=C1/C(=C/c2cccnc2)SC(=S)N1NS(=O)(=O)c1ccccc1 5.88%
CCN1C[C@@H]2[C@@H]3C(=O)N(C)C(=O)[C@@H]3[C@](Cc3ccccc3)(C1=O)N2C(=O)c1ccccc1 1.65%
CC(=O)C1=C(O)C(=O)N(c2ccc(C)cc2)C1c1ccc([N+](=O)[O-])cc1 (configuration not stated) 2.73%
COc1cc(CN2CCCCCC2)c([N+](=O)[O-])cc1OC 0%
COc1ccc(Cl)cc1NC(=O)CN(C)C(=O)c1ccc(OCc2ccccc2)c(OC)c1 -1.46%
O=C(CCCN1C(=O)/C(=C/c2ccccc2Cl)SC1=S)NNC(=O)c1ccc(Cl)cc1Cl 3.09%
CN1CCN(C(=O)CCN2C(=O)/C(=C\c3ccc(Cl)cc3Cl)SC2=S)CC1 0%
O=C(COc1ccc(Cl)cc1Cl)NN1C(=O)/C(=C\c2ccc(Cl)cc2)SC1=S 0%
O=C(CCCN1C(=O)/C(=C/c2ccccc2Cl)SC1=S)NNC(=O)c1ccc(Cl)cc1 28.1%
O=S(=O)(c1ccc(Cl)cc1)n1c(Cc2ccccc2)nc2ccccc21 -6.41%
CC(C)N(CC#CCC(O)(c1ccccc1)c1ccccc1)C(C)C -5.16%
Cc1ccc(Cl)cc1NC(=O)CN1C(=O)NC2(CCCCCC2)C1=O 3%
COCCNC(=O)CCn1nc(-c2ccc(C)cc2)c2ccccc2c1=O -3.27%
NC(=O)c1sc2cc(C(F)(F)F)cnc2c1-c1ccccc1 1.48%
NC(=O)CC(NC(=O)c1ccccc1)c1ccc(NCCCN2CCCC2=O)c([N+](=O)[O-])c1 (configuration not stated) -0.79%
CO[C@H]1C=CO[C@@]2(C)Oc3c(C)c(O)c4c(O)c(c(C=NN5CCN(C)CC5)c(O)c4c3C2=O)NC(=O)C(C)=CC=C[C@H](C)[C@H](O)[C@@H](C)[C@@H](O)[C@@H](C)[C@H](OC(C)=O)[C@@H]1C -3.66%
CO[C@H]1/C=C/O[C@@]2(C)Oc3c(C)c(O)c4c(O)c(c(C=NN5CCN(C)CC5)c(O)c4c3C2=O)NC(=O)/C(C)=C\C=C\[C@H](C)[C@H](O)[C@@H](C)[C@@H](O)[C@@H](C)[C@H](OC(C)=O)[C@@H]1C 6.59%
